The results in this text go back to PubChem BioAssay (Tox21).

Unmarked numbers belong to inactive results. Results filed as inconclusive are left out. Calls of active or inactive are those of the source. Unless noted, calls follow the shape of the dose curve; as a rule, active = well fitted cell-killing curve with a large enough effect in the repeat runs; inconclusive = weak or mixed curves; inactive = flat fitted curve, though single readings scatter.
% is scaled to controls: 0 for no effect and ±100 for the full control effect.

Estrogen receptor (Homo sapiens), sequence (P03372 whole entry, looked up): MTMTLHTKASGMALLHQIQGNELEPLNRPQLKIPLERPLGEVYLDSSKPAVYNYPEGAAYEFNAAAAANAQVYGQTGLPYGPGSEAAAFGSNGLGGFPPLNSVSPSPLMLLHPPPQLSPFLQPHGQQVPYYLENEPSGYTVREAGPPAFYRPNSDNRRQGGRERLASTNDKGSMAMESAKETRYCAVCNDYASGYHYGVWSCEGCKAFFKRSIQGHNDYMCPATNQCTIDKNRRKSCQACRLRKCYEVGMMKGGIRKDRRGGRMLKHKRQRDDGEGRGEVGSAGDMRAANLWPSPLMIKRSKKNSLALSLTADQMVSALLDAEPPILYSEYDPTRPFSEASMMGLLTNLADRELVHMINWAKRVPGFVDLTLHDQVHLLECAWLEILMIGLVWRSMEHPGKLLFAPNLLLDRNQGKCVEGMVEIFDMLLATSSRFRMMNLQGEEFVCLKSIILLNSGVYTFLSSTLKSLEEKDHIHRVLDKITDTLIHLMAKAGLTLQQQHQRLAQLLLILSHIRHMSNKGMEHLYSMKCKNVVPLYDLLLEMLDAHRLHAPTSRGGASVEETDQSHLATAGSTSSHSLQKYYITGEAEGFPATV

One assay deals with Androgen receptor (Homo sapiens) (UniProt P10275). As to the kind of experiment: qHTS assay to identify small molecule agonists of the androgen receptor (AR) signaling pathway in the presence of an antagonist (AID 1259381; calls by dose curve; also: nearly all actives have a fitted effect of over 15% in size; also: potency is read from the fitted curve at half-maximal effect). The settings on record: MDA-kb2 MMTV-luciferase, AR agonist + nilutamide, 16 h; series mostly up to 92.4 µM; activation: at the top concentration. The procedure, abridged: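 Cells are MDA-kb2 (human breast carcinoma, MMTV-luc, AR/GR responsive). Nilutamide is present at 3.0uM final throughout; compounds are added at 15 concentrations and incubated 16hr at 37C before ONE-Glo luminescence detection.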
Androgen receptor (Homo sapiens), sequence (P10275 whole entry, looked up): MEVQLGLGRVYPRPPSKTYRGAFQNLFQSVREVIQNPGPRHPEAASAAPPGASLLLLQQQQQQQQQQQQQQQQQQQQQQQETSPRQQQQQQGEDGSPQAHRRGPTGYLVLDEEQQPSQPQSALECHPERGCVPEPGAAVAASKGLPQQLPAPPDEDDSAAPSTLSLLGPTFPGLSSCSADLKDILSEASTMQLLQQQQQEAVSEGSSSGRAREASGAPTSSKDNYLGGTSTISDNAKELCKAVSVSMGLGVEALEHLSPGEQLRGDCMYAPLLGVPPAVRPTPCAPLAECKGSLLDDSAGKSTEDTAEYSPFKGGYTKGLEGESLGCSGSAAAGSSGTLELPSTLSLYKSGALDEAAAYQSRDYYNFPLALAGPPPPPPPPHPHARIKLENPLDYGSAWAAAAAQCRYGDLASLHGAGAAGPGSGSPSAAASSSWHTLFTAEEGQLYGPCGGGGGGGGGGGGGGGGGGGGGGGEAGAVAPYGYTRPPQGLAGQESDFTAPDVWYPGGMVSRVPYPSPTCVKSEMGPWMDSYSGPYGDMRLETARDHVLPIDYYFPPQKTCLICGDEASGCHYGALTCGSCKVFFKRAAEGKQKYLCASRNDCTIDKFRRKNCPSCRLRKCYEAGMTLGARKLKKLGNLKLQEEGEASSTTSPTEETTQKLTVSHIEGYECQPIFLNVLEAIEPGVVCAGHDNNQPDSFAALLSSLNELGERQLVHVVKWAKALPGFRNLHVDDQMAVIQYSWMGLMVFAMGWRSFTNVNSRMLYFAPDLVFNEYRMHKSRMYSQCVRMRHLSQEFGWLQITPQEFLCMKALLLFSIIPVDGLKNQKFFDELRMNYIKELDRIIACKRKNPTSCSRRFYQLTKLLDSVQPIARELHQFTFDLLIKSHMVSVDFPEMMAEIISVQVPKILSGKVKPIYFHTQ
In the case of `COC(=O)CC(C(C)=O)C(=O)OC` (stereo unspecified), the “activation” value is 0.726%.

Turning to `Nc1cccc2c(N)cccc12`, the Potency was 54.5 µM (active).

Take `CCc1ccc(C)cc1`: the “activation” value was 1.11%.

As to `CCCCCCCCCCCCCOS(=O)(=O)O`, the “activation” value is -1.41%.

As to `CN1C(CSCC(F)(F)F)Nc2cc(Cl)c(S(N)(=O)=O)cc2S1(=O)=O` (stereo unspecified), the “activation” value is -1.96% [at 42.5 µM].

On to `C=Cc1ccc(OC(C)=O)cc1`, for which the “activation” value is -0.195%.

Tested on in the next assay: not listed separately
As to the kind of experiment: qHTS assay to identify small molecule antagonists of the estrogen receptor beta (ER-beta) signaling pathway - cell viability counter screen (AID 1259382).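 Also: HEK293T cells carrying ER-beta-UAS-bla reporter stimulated with estradiol; nearly all actives have a fitted effect of over 55% in size.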 The settings on record: ER-beta-UAS-bla HEK293T viability, CellTiter-Glo luminescence, 16 h; series mostly up to 92.4 µM; activity change, negative = cytotoxicity: at the top concentration. The procedure, abridged:
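Following a 6 hr plating period, HEK293T cells carrying a UAS-driven beta-lactamase reporter under ER-beta control received compounds and 1nM E2 (final). After 16 hr at 37C and 2 hr substrate loading, CellTiter-Glo luminescence indicated viability.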
In the case of `COC(=O)CC(C(C)=O)C(=O)OC` (stereo unspecified), the “activity change, negative = cytotoxicity” value was 17.7%.

Regarding `CC(C)(O)CCc1ccccc1`, the “activity change, negative = cytotoxicity” value was 10.4%.

In the case of `C=C(C)c1ccccc1`, the “activity change, negative = cytotoxicity” value is -1.94%.

With `Cc1cccc2sc(N)nc12`, the “activity change, negative = cytotoxicity” value was 3.17%.

As to `CC(=O)Oc1cccc(O)c1`, the “activity change, negative = cytotoxicity” value is 10.9% [at 42.5 µM].

Turning to `CCCOC(=O)c1c(Cl)c(Cl)c(Cl)c(Cl)c1C(=O)OCCC`, the “activity change, negative = cytotoxicity” value was 1.83%.

Consider `CCc1ccc(C)cc1`, for which the “activity change, negative = cytotoxicity” value is 1.31%.

In the case of `COC(OC)OC`, the “activity change, negative = cytotoxicity” value was 2.98%.

Consider `Nc1ccc(F)cc1`, for which the “activity change, negative = cytotoxicity” value is -12.1%.

As for `CCCCCCCCCCCCCCCCCC(=O)OCC(CC)CCCC` (stereo unspecified), the “activity change, negative = cytotoxicity” value is 2.25%.

`CC(=O)OCCC(C)CC(C)(C)C` (stereo unspecified): the “activity change, negative = cytotoxicity” value is -2.41%.

As to `CCCCCc1ccco1`, the “activity change, negative = cytotoxicity” value is -13.7% [at 42.5 µM].

Consider `CC(C)(O)c1coc(S(=O)(=O)NC(=O)Nc2c3c(cc4c2CCC4)CCC3)c1`, for which the “activity change, negative = cytotoxicity” value was -0.0223%.

As for `Cc1ccc(N(CC2=NCCN2)c2cccc(O)c2)cc1`, the “activity change, negative = cytotoxicity” value was 0.819% [at 42.5 µM].

Turning to `CC(=O)C(C)=O`, the “activity change, negative = cytotoxicity” value is 0.538%.

`CC(C)N(C)C`: the “activity change, negative = cytotoxicity” value is 2.72%.

As to `CCC(=O)OCc1ccc(OC)cc1`, the “activity change, negative = cytotoxicity” value was 4.46%.

Take `O=C(NC(Cc1cc(=O)[nH]c2ccccc12)C(=O)O)c1ccc(Cl)cc1` (stereo unspecified): the “activity change, negative = cytotoxicity” value was -5.05% [at 42.5 µM].

With `O=C(O)c1ccc(O)cc1O`, the “activity change, negative = cytotoxicity” value was -8.11%.

For `CN1C(CSCC(F)(F)F)Nc2cc(Cl)c(S(N)(=O)=O)cc2S1(=O)=O` (stereo unspecified), the “activity change, negative = cytotoxicity” value was 1.28% [at 42.5 µM].

Take `CCCCOC(=O)CCCCC(=O)OCCCC`: the “activity change, negative = cytotoxicity” value was -0.459%.

Consider `O=C(Nc1ccc(C(=O)O)c(O)c1)c1ccccc1`, for which the “activity change, negative = cytotoxicity” value was -3.15% [at 42.5 µM].

Take `Cc1ccc(N(CCO)CCO)cc1`: the “activity change, negative = cytotoxicity” value is 1.47%.

Consider `CC(=O)NCCO`, for which the “activity change, negative = cytotoxicity” value was 0.67%.

In the case of `C=Cc1ccc(OC(C)=O)cc1`, the “activity change, negative = cytotoxicity” value is 8.59%.

Take `Cc1ccc2c(c1)CCCN2`: the “activity change, negative = cytotoxicity” value was -8.07%.

For `CNCc1ccc(NC(=O)c2c[nH]c3c2C(=O)CCC3)cc1`, the “activity change, negative = cytotoxicity” value is 5.25%.

For `CC(C)COC(=O)c1ccc(O)cc1`, the “activity change, negative = cytotoxicity” value is 0.139%.

As for `CSSc1ccoc1C`, the “activity change, negative = cytotoxicity” value is 1.27%.

As for `Cc1ccc(Cl)cc1N`, the “activity change, negative = cytotoxicity” value is 2.15%.

For `C[C@@H]1C[C@H]2[C@@H]3CCC4=CC(=O)C=C[C@]4(C)[C@@]3(F)[C@@H](O)C[C@]2(C)[C@@]1(O)C(=O)COP(=O)(O)O`, the “activity change, negative = cytotoxicity” value was 7.54%.

`Cc1ccc2c(c1[N+](=O)[O-])C(=O)c1ccccc1C2=O`: the “activity change, negative = cytotoxicity” value was 0.37% [at 42.5 µM].

With `CC(C)(C(=O)c1cccnc1)c1cccnc1`, the “activity change, negative = cytotoxicity” value was 4.75% [at 42.5 µM].

For another assay, the target named is Estrogen receptor (Homo sapiens) (UniProt P03372). As to the kind of experiment: qHTS assay to identify small molecule agonists of the estrogen receptor alpha (ER-alpha) signaling pathway in the presence of an antagonist (AID 1259383; calls by dose curve; also: top concentration of the series differs between compounds; nearly all actives have a fitted effect of over 15% in size). The settings on record: VM7Luc4E2 cells, ERE-luciferase, +ICI-182,780, 22 h; series mostly up to 92.4 µM; activation: at the top concentration. The procedure, abridged:
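Cells are hormone-deprived for 5 days (charcoal-stripped FBS, no phenol red), plated for 24hr, spiked with 10.0nM ICI-182,780, then dosed at 15 concentrations. After 22hr at 37C, ONE-Glo luminescence reports ERE-luciferase activity.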
With `COC(=O)CC(C(C)=O)C(=O)OC` (stereo unspecified), the “activation” value is -0.711%.

Consider `CC(C)(O)CCc1ccccc1`, for which the “activation” value is -0.252%.
